Laboratory results taken from PubChem BioAssay.
For some of these results: Measured potencies and affinities stand elsewhere. The source made the active and inactive calls.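 How the source made its calls, unless noted: active means primary screen inhibitor hit that blocks the TRPC4 channel at some tested dose, yielding a dose curve; inactive means the rest.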

Assays:
[1] = test system: TRPC4 beta (transient receptor potential cation channel C4), mouse; assay: activators of mouse TRPC4 channel, confirmation, cell-based, Fluo4 calcium, HEK293 TRPC4beta/mu-opioid, duplicates, 10 µM (AID 2426;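 active means fluorescence ratio normalized to control raised more than 50% in primary screen plus both repeat runs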); conditions: Fluo4 calcium fluorescence, at 10 µM; active compounds read high
[2] = test system: transient receptor potential cation channel C4 beta (TRPC4), mouse; assay: activators of mouse TRPC4 channel, confirmation, cell-based, second round, Fluo4, HEK293 TRPC4beta/mu-opioid, 1 µM (AID 2461;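 active means primary screen active and over 50% activation in each of two duplicate runs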); conditions: Fluo4 calcium fluorescence, at 1 µM; active compounds read high
[3] = test system: TRPC4 (transient receptor potential cation channel C4 beta), mouse; assay: positive allosteric modulators of mouse TRPC4, confirmation, cell-based, second round, Fluo-4, HEK293 TRPC4beta/mu-opioid, 1 µM (AID 2554;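 active means primary screen hit whose fluorescence ratio, in both repeats, exceeds the weak agonist control mean by 3 SD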); conditions: DAMGO EC20, Fluo-4 calcium flux, at 1 µM; active compounds read high
[4] = test system: TRPC4 beta (transient receptor potential cation channel C4), mouse; assay: positive allosteric modulators of mouse TRPC4, confirmation, cell-based, Fluo-4, HEK293 TRPC4beta/mu-opioid (AID 2555;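 active means primary screen hit whose calcium fluorescence ratio, in both repeats, exceeds the weak agonist control mean by 3 SD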); conditions: DAMGO EC20, Fluo-4 calcium flux, at 10 µM; active compounds read high
[5] = molecular target: Short transient receptor potential channel 4 (Mus musculus) (UniProt Q9QUQ5); assay: inhibitors of mouse TRPC4 channel, confirmation, cell-based, Fluo4, HEK293 TRPC4beta/mu-opioid (AID 2636;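 active means calcium signal cut by more than 3 SD below the full-agonist control yet still positive, in both repeats and the earlier primary screen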); conditions: DAMGO, Fluo4 calcium flux, at 10 µM; active compounds read high
[6] = molecular target: Short transient receptor potential channel 4 (Mus musculus) (UniProt Q9QUQ5); assay: inhibitors of mouse TRPC4 channel, confirmation, cell-based, second round, Fluo4, HEK293 TRPC4beta/mu-opioid, 1 µM (AID 2637;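 active means calcium signal ratio cut to more than 3 SD under the fully stimulated control mean yet still positive, in both repeats and the primary screen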); conditions: Fluo4 calcium flux, DAMGO, at 1 µM; active compounds read high
[7] = molecular target: Short transient receptor potential channel 4 (Mus musculus) (UniProt Q9QUQ5); assay: mouse TRPC4 channel activators, dose response, cell-based, HEK293 TRPC4/mu-opioid, Fluo-4 calcium (AID 434937;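 active means primary screen activator hit with a dose response curve and TRPC4 channel activation at any tested dose; inactive means no activation, no dose response, or not a primary hit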)
[8] = molecular target: Short transient receptor potential channel 4 (Mus musculus) (UniProt Q9QUQ5); assay: TRPC4 positive allosteric modulators, dose response, cell-based, HEK293 TRPC4/mu-opioid, Fluo-4 calcium, EC20 DAMGO (AID 434941;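 active means earlier screen potentiator hit that boosts the TRPC4 ion channel at some dose, with a dose response; inactive means no potentiation, no dose response, or not a prior hit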;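 further: calcium entry triggered by an EC20 dose of DAMGO at the co-expressed mu-opioid receptor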)
[9] = molecular target: Short transient receptor potential channel 4 (Mus musculus) (UniProt Q9QUQ5); assay: mouse TRPC4 channel inhibitors, dose response, cell-based, HEK293 TRPC4/mu-opioid, Fluo-4 calcium (AID 434942)
[10] = molecular target: Short transient receptor potential channel 6 (Mus musculus) (UniProt Q61143); assay: inhibition of mouse TRPC6 channel, confirmation, selectivity assay for TRPC4 inhibitor project, cell-based, HEK293, membrane potential dye, duplicate (AID 434948;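 active means active in primary screen and both duplicates, each dropping signal beyond three positive-control SD with fluorescence still positive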); conditions: HEK293 TRPC6, membrane potential dye fluorescence, at 10 µM, stimulated with maximal-effect acetylcholine; active compounds read high
[11] = molecular target: Short transient receptor potential channel 6 (Mus musculus) (UniProt Q61143); assay: activation of mouse TRPC6 channel, confirmation, selectivity assay for TRPC4 activator project, cell-based, HEK293, membrane potential dye, duplicate (AID 434950;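 active means membrane potential signal rise above negative control mean plus 3 SD in both duplicates, also active in the earlier TRPC4 screen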;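 on activation: 0% = buffer only wells and 100% = acetylcholine maximal-effect wells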); conditions: HEK293 TRPC6, membrane potential fluorescence, at 10 µM; active compounds read high
[12] = molecular target: Short transient receptor potential channel 6 (Mus musculus) (UniProt Q61143); assay: TRPC6 potentiation by TRPC4 potentiator hits, confirmation, selectivity assay for TRPC4 potentiator project, HEK293 cells, membrane potential dye, duplicate (AID 434952;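 active means compound raising the membrane signal above positive-control mean plus 3 SD in both repeats, and a primary screen hit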); conditions: HEK293 TRPC6, membrane potential dye fluorescence, at 10 µM, maximal acetylcholine added after compound; active compounds read high
[13] = molecular target: Short transient receptor potential channel 4 (Mus musculus) (UniProt Q9QUQ5); assay: calcium flux activators in TRPC4/5HT1a cells, counter-screen for TRPC4 activator project, cell-based, second counter screen, HEK293 TRPC4/5HT1a, Fluo-4 (AID 434977;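 active means calcium signal rise above buffer-control mean plus 5 SD in both duplicates, and also a hit in the primary screen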); conditions: Fluo-4 calcium flux, at 10 µM; active compounds read high
[14] = calcium flux inhibitors in TRPC4/5HT1a cells, confirmation, counter-screen for TRPC4 inhibitor project, cell-based, second counter screen, HEK293 TRPC4/5HT1a, Fluo-4 (AID 434978;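 active means primary screen active whose calcium signal fell more than 3 SD beyond the full-serotonin control mean in both duplicate plates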;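 further: serotonin given first at submaximal then at maximal dose after compound preincubation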); conditions: Fluo-4 calcium flux, at 10 µM, serotonin added to trigger calcium flux; active compounds read high
[15] = test system: TRPC4 (mouse), co-expressed with 5HT1a in HEK293; assay: calcium flux potentiators in TRPC4/5HT1a cells, confirmation, counter-screen for TRPC4 potentiator project, cell-based, second counter screen, HEK293 TRPC4/5HT1a, Fluo-4 (AID 434979;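 active means signal rise over 3 SD above mean of control wells given weak agonist, in both repeats and first screen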); conditions: Fluo-4 calcium flux, at 10 µM, serotonin added at its EC20 dose; active compounds read high
[16] = calcium flux activation in mu-opioid HEK293 cells, confirmation, counter-screen for TRPC4 activator project, cell-based, HEK293 mu-opioid receptor line (AID 449723;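 active means hit in primary screen, with calcium signal over 5 SD above buffer well mean in both duplicates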;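 further: counter screen cells carry the mu-opioid receptor alone and lack TRPC4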); conditions: Fluo-4 calcium fluorescence, at 10 µM; active compounds read high
[17] = calcium flux enhancement in mu-opioid HEK293 cells, confirmation, counter-screen for TRPC4 allosteric potentiator project, cell-based, HEK293 mu-opioid receptor line (AID 449724;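 active means calcium signal rise more than 3 SD above the low-dose agonist control mean, in both duplicate plates and the primary screen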); conditions: Fluo-4 calcium flux, at 10 µM, compound added before EC20 DAMGO stimulus; active compounds read high

Short transient receptor potential channel 6 (Mus musculus), sequence (Q61143 whole entry, looked up): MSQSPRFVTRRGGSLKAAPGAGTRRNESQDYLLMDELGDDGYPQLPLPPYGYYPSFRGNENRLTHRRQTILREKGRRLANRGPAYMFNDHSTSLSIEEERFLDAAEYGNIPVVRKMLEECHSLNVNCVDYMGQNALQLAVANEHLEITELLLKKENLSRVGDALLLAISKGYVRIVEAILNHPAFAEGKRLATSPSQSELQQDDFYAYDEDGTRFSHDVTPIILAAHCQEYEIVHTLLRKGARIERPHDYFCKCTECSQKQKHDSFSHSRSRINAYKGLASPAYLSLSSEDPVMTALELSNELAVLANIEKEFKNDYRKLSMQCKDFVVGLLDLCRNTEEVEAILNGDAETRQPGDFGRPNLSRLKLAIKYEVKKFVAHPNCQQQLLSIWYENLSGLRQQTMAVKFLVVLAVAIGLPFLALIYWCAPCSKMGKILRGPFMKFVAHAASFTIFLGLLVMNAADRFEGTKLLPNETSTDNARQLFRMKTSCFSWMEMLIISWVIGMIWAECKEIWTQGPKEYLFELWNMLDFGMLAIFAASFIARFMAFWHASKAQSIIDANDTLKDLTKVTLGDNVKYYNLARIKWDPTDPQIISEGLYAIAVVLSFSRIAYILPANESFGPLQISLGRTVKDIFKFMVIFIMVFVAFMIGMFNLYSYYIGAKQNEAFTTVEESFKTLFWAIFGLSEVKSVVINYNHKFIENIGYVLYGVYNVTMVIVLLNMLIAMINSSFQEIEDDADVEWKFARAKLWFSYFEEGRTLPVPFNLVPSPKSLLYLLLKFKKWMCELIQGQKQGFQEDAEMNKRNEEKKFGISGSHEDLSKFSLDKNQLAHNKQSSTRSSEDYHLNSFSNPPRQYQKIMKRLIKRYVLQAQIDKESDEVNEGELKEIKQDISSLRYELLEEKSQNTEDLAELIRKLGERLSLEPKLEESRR
Short transient receptor potential channel 4 (Mus musculus), sequence (Q9QUQ5 whole entry, looked up): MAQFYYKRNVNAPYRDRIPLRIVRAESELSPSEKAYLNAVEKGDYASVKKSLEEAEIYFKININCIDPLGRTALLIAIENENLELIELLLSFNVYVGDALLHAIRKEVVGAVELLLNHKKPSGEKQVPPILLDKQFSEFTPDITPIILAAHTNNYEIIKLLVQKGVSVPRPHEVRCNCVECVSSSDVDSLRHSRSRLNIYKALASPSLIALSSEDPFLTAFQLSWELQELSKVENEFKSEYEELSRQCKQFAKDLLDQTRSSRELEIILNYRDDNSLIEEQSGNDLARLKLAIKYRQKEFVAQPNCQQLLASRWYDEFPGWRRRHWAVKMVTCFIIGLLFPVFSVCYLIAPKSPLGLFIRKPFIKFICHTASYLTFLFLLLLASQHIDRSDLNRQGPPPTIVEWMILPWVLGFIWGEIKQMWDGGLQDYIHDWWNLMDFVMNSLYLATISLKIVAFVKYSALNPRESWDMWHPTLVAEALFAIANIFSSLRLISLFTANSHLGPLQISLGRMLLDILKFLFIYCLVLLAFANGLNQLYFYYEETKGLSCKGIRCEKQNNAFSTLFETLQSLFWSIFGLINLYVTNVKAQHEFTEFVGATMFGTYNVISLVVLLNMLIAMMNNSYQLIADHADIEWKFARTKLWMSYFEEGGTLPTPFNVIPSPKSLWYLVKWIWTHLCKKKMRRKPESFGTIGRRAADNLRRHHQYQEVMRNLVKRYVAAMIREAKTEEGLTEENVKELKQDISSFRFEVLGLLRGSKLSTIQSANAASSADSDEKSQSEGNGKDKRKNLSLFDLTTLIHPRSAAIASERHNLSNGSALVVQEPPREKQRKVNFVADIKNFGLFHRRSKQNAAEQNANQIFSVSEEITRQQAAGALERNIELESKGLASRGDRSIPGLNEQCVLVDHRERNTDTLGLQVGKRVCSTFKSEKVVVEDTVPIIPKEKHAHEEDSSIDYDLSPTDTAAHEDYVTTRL

Compound | outcome [1] | outcome [2] | outcome [3] | potentiation [4] | outcome [5] | outcome [6] | outcome [7] | outcome [8] | outcome [9] | outcome [10] | outcome [11] | outcome [12] | outcome [13] | outcome [14] | potentiation [15] | outcome [16] | outcome [17] | outcome [4] | outcome [15] | activation [11]
Cc1cc2oc(C(=O)N(Cc3cccs3)C3CCS(=O)(=O)C3)cc(=O)c2cc1Cl (stereo not drawn) | inactive | inactive | inactive | 40% (active) | inactive | inactive | inactive | inactive | inactive | inactive | inactive | inactive | inactive | inactive | 66.3% (active) | inactive | inactive |  |  | 
CC1(C)CN=c2s/c(=C\c3ccc(Cl)cc3)c(=O)n2C1 | inactive | inactive | inactive |  | inactive | inactive | inactive | inactive | inactive | inactive | inactive | inactive | inactive | inactive | 25.3% (active) | inactive | inactive | inactive |  | 
O=C(Nc1ccc([N+](=O)[O-])cn1)C1CCCCC1 | inactive | inactive | inactive |  | inactive | inactive | inactive | inactive | inactive | inactive | inactive | inactive | inactive | inactive |  | inactive | inactive | inactive | inactive | 
CCN(CCCNC(=O)CCCOc1cc(=O)n(C)c2ccccc12)Cc1ccccc1 | inactive | inactive | inactive |  | inactive | inactive | inactive | inactive | inactive | inactive | inactive | inactive | inactive | inactive | 16.1% (active) | inactive | inactive | inactive |  | 
O=[N+]([O-])c1cccc(CSc2nnc(Cc3ccccc3)n2-c2ccc(F)cc2)c1 | inactive | inactive | inactive |  | inactive | inactive | inactive | inactive | inactive | inactive | inactive | inactive | inactive | inactive |  | inactive | inactive | inactive | inactive | 
Cc1ccc(NS(=O)(=O)c2ccc(NS(=O)(=O)c3cccs3)cc2)cc1 | inactive | inactive | inactive |  | inactive | inactive | inactive | inactive | inactive | inactive | inactive | inactive | inactive | inactive | 15% (active) | inactive | inactive | inactive |  | 
Cn1c(/N=C/c2ccccc2[N+](=O)[O-])nc2ccccc21 | inactive | inactive | inactive |  | inactive | inactive | inactive | inactive | inactive | inactive | inactive | inactive | inactive | inactive | 11.9% (active) | inactive | inactive | inactive |  | 
CSCC[C@H](NC(=O)N1CCn2c1nc1ccccc12)C(=O)NCc1ccc(F)cc1 | inactive | inactive | inactive | 27% (active) | inactive | inactive | inactive | inactive | inactive | inactive | inactive | inactive | inactive | inactive |  | inactive | inactive |  | inactive | 
OC1(c2ccc(Br)cc2)CN(c2ccccc2)C2=[N+]1CCS2 (stereo not drawn) | inactive | inactive | inactive |  | inactive | inactive | inactive | inactive | inactive | inactive |  | inactive | inactive | inactive |  | inactive | inactive | inactive | inactive | 36.5% (active)
COC(=O)C(CC(=O)Nc1cc(C)ccc1C)Nc1ccccc1OC (stereo not drawn) | inactive | inactive | inactive |  | inactive | inactive | inactive | inactive | inactive | inactive |  | inactive | inactive | inactive |  | inactive | inactive | inactive | inactive | 40.5% (active)
Cn1c(=O)c2c(nc(CN3CCc4ccccc4C3)n2Cc2ccc(F)cc2)n(C)c1=O | inactive | inactive | inactive |  | inactive | inactive | inactive | inactive | inactive | inactive | inactive | inactive | inactive | inactive | 59.5% (active) | inactive | inactive | inactive |  | 
COc1ccc(NC(C)=O)cc1NC(C)C(=O)Nc1cc(C(F)(F)F)ccc1N1CCOCC1 (stereo not drawn) | inactive | inactive | inactive |  | inactive | inactive | inactive | inactive | inactive | inactive | inactive | inactive | inactive | inactive | 14.5% (active) | inactive | inactive | inactive |  | 
NC(=O)c1ccc(Oc2ccc3c(c2)CCC3)c([N+](=O)[O-])c1 | inactive | inactive | inactive | 42% (active) | inactive | inactive | inactive | inactive | inactive | inactive | inactive | inactive | inactive | inactive | 84.5% (active) | inactive | inactive |  |  | 
COc1ccc(C2CC(=O)c3cnc(N4CCN(Cc5ccccc5)CC4)nc3C2)cc1 (stereo not drawn) | inactive | inactive | inactive |  | inactive | inactive | inactive | inactive | inactive | inactive | inactive | inactive | inactive | inactive | 14.7% (active) | inactive | inactive | inactive |  | 
